Experiment [1] concerns the target CDK3/Cyclin E (Homo sapiens) (UniProt P24864+Q00526). The settings on record: at 1 µM.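 Also: each figure is a mean percent inhibition of the CDK3/cyclin E complex.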
In experiment [2] the target is Cyclin-dependent kinase 4 (Homo sapiens) (UniProt P11802). The settings on record: at 0.1 µM.
The target is the same in experiment [3]. The settings on record: at 1 µM.
In experiment [4] the target is Cyclin-dependent kinase 5 (Homo sapiens) (UniProt Q00535). Conditions: at 0.1 µM.
Experiment [5] has the same target. The settings on record: at 1 µM.
Experiment [6] has as its target Cyclin-dependent kinase 6 (Homo sapiens) (UniProt Q00534). The settings on record: at 0.1 µM.
For experiment [7] the target is unchanged. Conditions: at 1 µM.
The target of experiment [8] is Dual specificity protein kinase CLK2 (Homo sapiens) (UniProt P49760). The settings on record: at 0.1 µM.
For experiment [9] the target is unchanged. The settings on record: at 1 µM.
For experiment [10], the target named is Dual specificity protein kinase CLK3 (Homo sapiens) (UniProt P49761). Conditions: at 0.1 µM.

SMILES strings stand for the structures.

Cyclin-dependent kinase 4 (Homo sapiens), sequence (P11802 whole entry): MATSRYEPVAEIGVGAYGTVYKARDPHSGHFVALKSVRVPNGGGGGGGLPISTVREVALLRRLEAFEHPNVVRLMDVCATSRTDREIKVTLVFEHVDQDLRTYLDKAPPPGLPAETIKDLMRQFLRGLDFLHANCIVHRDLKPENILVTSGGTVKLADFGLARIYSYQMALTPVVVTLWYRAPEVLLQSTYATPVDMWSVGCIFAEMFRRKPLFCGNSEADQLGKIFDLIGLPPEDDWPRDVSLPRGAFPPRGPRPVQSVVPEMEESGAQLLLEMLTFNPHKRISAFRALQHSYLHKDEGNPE
Dual specificity protein kinase CLK2 (Homo sapiens), sequence (P49760 whole entry, looked up): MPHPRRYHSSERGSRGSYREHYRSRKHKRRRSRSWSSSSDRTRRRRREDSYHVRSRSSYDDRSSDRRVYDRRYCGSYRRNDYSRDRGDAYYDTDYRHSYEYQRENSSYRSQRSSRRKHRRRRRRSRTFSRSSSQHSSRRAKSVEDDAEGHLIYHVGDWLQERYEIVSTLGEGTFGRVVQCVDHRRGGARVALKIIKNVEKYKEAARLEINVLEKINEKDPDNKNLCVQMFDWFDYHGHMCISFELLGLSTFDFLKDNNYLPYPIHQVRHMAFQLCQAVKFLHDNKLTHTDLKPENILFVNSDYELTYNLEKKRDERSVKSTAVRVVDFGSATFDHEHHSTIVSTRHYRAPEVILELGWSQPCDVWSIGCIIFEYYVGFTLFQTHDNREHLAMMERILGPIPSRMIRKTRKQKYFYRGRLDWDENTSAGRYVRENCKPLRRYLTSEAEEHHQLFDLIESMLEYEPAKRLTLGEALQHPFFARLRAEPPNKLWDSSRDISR
Cyclin-dependent kinase 5 (Homo sapiens), sequence (Q00535 whole entry, looked up): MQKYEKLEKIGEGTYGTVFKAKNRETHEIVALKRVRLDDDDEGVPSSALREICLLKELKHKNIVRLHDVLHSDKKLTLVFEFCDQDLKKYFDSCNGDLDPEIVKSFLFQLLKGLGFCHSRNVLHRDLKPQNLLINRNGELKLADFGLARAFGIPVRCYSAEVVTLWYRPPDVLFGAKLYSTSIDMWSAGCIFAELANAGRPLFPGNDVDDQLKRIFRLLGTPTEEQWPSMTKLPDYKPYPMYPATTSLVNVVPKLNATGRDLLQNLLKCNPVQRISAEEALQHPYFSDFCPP
CDK3/Cyclin E (Homo sapiens), sequence (P24864 whole entry, looked up): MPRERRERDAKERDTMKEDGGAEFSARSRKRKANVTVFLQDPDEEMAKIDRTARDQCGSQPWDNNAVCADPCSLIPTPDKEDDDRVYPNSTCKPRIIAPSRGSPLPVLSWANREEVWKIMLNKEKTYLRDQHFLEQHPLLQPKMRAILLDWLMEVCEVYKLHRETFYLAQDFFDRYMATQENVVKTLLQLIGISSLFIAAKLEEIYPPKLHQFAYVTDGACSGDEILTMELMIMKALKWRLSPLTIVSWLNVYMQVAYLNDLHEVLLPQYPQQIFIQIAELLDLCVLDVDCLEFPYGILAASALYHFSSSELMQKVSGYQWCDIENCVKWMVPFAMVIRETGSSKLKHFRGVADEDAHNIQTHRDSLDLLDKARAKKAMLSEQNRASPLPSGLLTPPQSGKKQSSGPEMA
CDK3/Cyclin E (Homo sapiens), sequence (Q00526 whole entry, looked up): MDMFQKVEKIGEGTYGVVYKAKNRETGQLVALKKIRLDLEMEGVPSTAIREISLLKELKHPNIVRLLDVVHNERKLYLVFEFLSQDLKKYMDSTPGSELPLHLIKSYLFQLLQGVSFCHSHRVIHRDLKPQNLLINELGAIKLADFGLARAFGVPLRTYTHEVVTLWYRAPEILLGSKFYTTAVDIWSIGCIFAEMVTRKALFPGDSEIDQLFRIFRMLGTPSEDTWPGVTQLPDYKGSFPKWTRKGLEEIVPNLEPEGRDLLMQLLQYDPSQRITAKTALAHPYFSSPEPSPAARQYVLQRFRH
Dual specificity protein kinase CLK3 (Homo sapiens), sequence (P49761 whole entry, looked up): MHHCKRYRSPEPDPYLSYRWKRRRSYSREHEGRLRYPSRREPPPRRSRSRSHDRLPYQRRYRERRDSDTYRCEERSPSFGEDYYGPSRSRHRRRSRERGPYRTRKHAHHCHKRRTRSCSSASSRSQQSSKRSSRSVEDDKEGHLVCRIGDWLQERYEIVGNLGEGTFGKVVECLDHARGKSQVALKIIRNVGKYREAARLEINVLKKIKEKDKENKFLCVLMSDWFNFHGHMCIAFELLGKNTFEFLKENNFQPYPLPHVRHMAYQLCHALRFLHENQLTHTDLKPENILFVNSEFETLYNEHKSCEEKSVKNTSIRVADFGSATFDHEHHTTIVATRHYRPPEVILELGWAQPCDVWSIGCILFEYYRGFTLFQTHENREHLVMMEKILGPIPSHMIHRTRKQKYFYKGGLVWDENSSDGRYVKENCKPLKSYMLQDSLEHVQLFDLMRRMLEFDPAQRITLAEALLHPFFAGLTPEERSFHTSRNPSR
Cyclin-dependent kinase 6 (Homo sapiens), sequence (Q00534 whole entry): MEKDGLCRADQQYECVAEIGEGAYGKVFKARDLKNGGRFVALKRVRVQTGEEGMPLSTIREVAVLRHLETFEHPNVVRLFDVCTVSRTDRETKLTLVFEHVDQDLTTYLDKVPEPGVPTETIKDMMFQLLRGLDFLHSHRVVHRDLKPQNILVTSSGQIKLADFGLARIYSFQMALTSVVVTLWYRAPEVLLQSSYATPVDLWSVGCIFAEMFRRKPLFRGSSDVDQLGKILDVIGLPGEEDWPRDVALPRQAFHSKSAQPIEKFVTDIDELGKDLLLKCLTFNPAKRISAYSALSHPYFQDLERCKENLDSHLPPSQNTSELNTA

For the molecule `CCn1c(-c2nonc2N)nc2c(C#CC(C)(C)O)nc(CN3CCCC3)cc21`, the inhibition in [1] was -0.95%; in experiment [2] it was 1.6%; in [3], 2.5%; in experiment [4], 1.06%; in [5] it was 2.14%; in experiment [6] it was -8.94%. Moreover, the inhibition in experiment [7] was 0.66%; in experiment [8] it was -0.92%; in [9], 1.46%; in [10], -1.6%.

In the case of `Cc1cc(O)cc(C)c1/C=C/c1cncc(-c2nn[nH]n2)c1`, the inhibition in experiment [1] was -2.12%; in experiment [2], -0.96%; in [3] it was 0%; in experiment [4], -3.06%; in experiment [5], -3.35%; in experiment [6], -6.34%. Further, the inhibition was -0.68% in [7], 2.78% in [8] and 1.31% in [9].

Consider `Cc1ccc(NC(=O)c2ccnc(N3CCCC3)c2)cc1-c1ccc(C(=O)NCC2CC2)cc1`, for which the inhibition is -0.38% in experiment [1]; 0.83% in experiment [2]; 4.63% in [3]; 2.54% in [4]; 3.21% in experiment [5]; -7.97% in [6]. Moreover, the inhibition is -0.52% in [7], 3.05% in [8], 1.8% in experiment [9] and -1.85% in experiment [10].

In the case of `CCn1c(-c2nonc2N)nc2cnc(Oc3cccc(NC(=O)c4ccc(OCCN5CCOCC5)cc4)c3)cc21`, the inhibition in [1] was -2.11%; in [2], 3.32%; in [3], 2.38%; in experiment [4], -0.26%; in experiment [5] it was 0.42%; in experiment [6], -1.58%. The inhibition in [7] was -0.79%; in experiment [8] it was -0.98%; in experiment [9], -0.12%; in experiment [10], 0.57%.

Regarding `O=C1NC(=O)C(c2cccc(Cl)c2)=C1Nc1ccc(O)c(Cl)c1`, the inhibition in [1] was 6.94%; in experiment [2], 2.23%; in experiment [3], 13.9%; in experiment [4], 1.36%; in [5], 7.25%; in experiment [6], -3.15%. Besides, the inhibition is 12.6% in [7], 4.59% in experiment [8], 26.1% in [9] and -0.5% in [10].

Take `CS(=O)(=O)CCN(CC#N)Cc1ccc(-c2ccc3ncnc(Nc4ccc(OCc5cccc(F)c5)c(Cl)c4)c3c2)o1`: the inhibition was -2.66% in [1]; -2.96% in experiment [2]; -1.43% in experiment [3]; -3.58% in experiment [4]; -2.47% in experiment [5]; -5.97% in experiment [6]. Besides, the inhibition in [7] was -4.69%; in experiment [8] it was 1.05%; in experiment [9], 0.64%; in [10] it was -3.63%.

Regarding `CN(C)c1cc2c(Nc3ccc4nc(Cc5ccccc5)[nH]c4c3)ncnc2cn1`, the inhibition in experiment [1] was -2.11%; in [2], 3.33%; in [3], 3.46%; in experiment [4], 1.02%; in [5], 1.2%; in experiment [6], 1.12%. Also, the inhibition in [7] turned out to be 3.91%; in experiment [8], 2.08%; in experiment [9], 1.7%; in experiment [10], 2.14%.

`Cc1nnc(-c2ccc(C)c(-c3ccc(C(=O)Nc4cccc(C#N)c4)cc3)c2)o1`: the inhibition in experiment [1] is -0.82%; in [2] it was 0.95%; in [3], 0.68%; in experiment [4], 0.65%; in [5], 1.71%; in experiment [6] it was 1.26%. Also, the inhibition is 3.14% in [7], 1.15% in experiment [8], -0.94% in experiment [9] and 0.91% in experiment [10].

Take `Nc1nc(-c2ccccn2)c(-c2ccc3ncccc3n2)s1`: the inhibition in [1] came out at 0.5%; in experiment [2] it was 3.41%; in experiment [3], 4.48%; in experiment [4], 1.28%; in experiment [5], 2.86%; in experiment [6] it was 6.73%. The inhibition in experiment [7] is 7.75%; in experiment [8] it was -0.01%; in experiment [9], 0.69%; in experiment [10] it was 2.95%.

Regarding `Nc1ncnc2occ(-c3ccc(NC(=O)Nc4cccc(C(F)(F)F)c4)cc3)c12`, the inhibition came to 16.6% in [1]; 3.45% in experiment [2]; 6.6% in experiment [3]; 0.37% in [4]; 4.7% in experiment [5]; 1.3% in experiment [6]. Moreover, the inhibition is 2.21% in experiment [7], 0.14% in [8], 2.59% in experiment [9] and 1.01% in experiment [10].

On to `CCn1c(-c2nonc2N)nc2c(N3CCCC3)nccc21`, for which the inhibition in experiment [1] was -0.6%; in [2], 15.6%; in [3], 4.7%; in [4] it was 1.73%; in experiment [5], 4.5%; in [6] it was -2.76%. In addition, the inhibition in experiment [7] was 2.52%; in experiment [8], -0.76%; in experiment [9], -0.67%; in experiment [10] it was 1%.

On to `COc1cc2ncn(-c3cc(O[C@@H](C)c4ccccc4Cl)c(C(N)=O)s3)c2cc1OC`, for which the inhibition was -0.13% in [1]; 2.39% in [2]; 4.14% in [3]; 0.19% in experiment [4]; 2.21% in experiment [5]; -0.46% in experiment [6]. Further, the inhibition in experiment [7] amounted to 1.56%; in experiment [8] it was 0.33%; in experiment [9] it was 0.86%; in [10] it was 0.71%.

Consider `NC(=O)c1ccc(-c2nc(-c3ccccn3)c(-c3ccc4c(c3)OCO4)[nH]2)cc1`, for which the inhibition in [1] was -1.06%; in [2], 1.33%; in [3] it was 1.94%; in [4], 0.55%; in experiment [5], 0.87%; in [6], 1%. Also, the inhibition in experiment [7] was -1.82%; in experiment [8] it was 1.23%; in [9], 1.07%; in experiment [10] it was -1.49%.

Take `COc1cc(C=NNc2ncnc3c2cnn3-c2ccccc2)ccc1O`: the inhibition in experiment [1] amounted to 12.7%; in experiment [2], 3.09%; in experiment [3], 18.6%; in experiment [4], 4%; in experiment [5], 24.5%; in experiment [6] it was 4.2%. Also, the results for the inhibition in experiment [7], in experiment [8] and in experiment [9] were 21.7%, 3.39% and 9.02%, respectively.

Turning to `Fc1cccc(COc2ccc(Nc3ncnc4cc(-c5ccc[nH]5)sc34)cc2Cl)c1`, the inhibition was -1.23% in experiment [1]; -1.38% in experiment [2]; 1.79% in experiment [3]; -2.8% in experiment [4]; -0.09% in [5]; -9.87% in experiment [6]. Further, the inhibition in experiment [7] is -4.56%; in [8], 0.06%; in experiment [9], -0.33%; in [10], -2.46%.

On to `NCc1ccc(-c2nc(-c3ccc(Cl)c(O)c3)c(-c3ccncc3)[nH]2)cc1`, for which the inhibition in [1] was -2.19%; in experiment [2] it was 1.89%; in [3], 3.19%; in [4] it was 1.65%; in experiment [5], 3.47%; in [6], -3.35%. The inhibition in [7] was determined as 1.53%; in experiment [8], 2.01%; in experiment [9], 0.72%; in experiment [10], 0.63%.

Take `CCn1c(-c2nonc2N)nc2c(C#CC(C)(C)O)nc(OC[C@@H](N)c3ccccc3)cc21`: the inhibition was 0.99% in [1]; -0.22% in experiment [2]; 0.8% in experiment [3]; 0.35% in experiment [4]; 0.49% in experiment [5]; -0.27% in [6]. Further, the inhibition is -0.99% in experiment [7], 0.81% in experiment [8], 2.4% in [9] and -0.31% in experiment [10].

What is called inhibition is the change of the read-out against control, counted positive when it falls.
